Source: the supplement of paper PMC12632987

Molecular target: UCHL1, P09936
Experiment: median log2 fold change of GCK-ALFA target abundance (FLAG IP / Myc IP barcode read proportion) (log2 ratio); each designed protein is fused to an ALFA-tag nanobody in HEK293 cells to bring the named protein to FLAG-tagged glucokinase (GCK); Myc marks an untargeted standard; higher = target protein stabilised (more abundant)
Details: target protein: 3xFLAG-MCP-GCK-ALFA reporter; HEK293 landing pad (RPLP)
How it was run: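 Sequencing of reverse-transcribed, amplified circular RNA barcodes from anti-FLAG and anti-Myc immunoprecipitates provided the readout for an ALFA-nanobody-fused binder library recombined into HEK293 landing-pad cells. Those cells were induced with 2 μg mL^−1 doxycycline, transfected with a plasmid expressing a FLAG-tagged target and a Myc-tagged standard, and lysed after 48 h. Target abundance is the per-binder median log2 ratio of FLAG to Myc barcode read proportions. Only barcodes at a proportion of ≥10^−7 in both replicates and binders with ≥3 barcodes per replicate were kept, with a 10^−6 pseudocount added before the two replicates were pooled.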

Sequence of UCHL1, P09936 (P09936 whole entry, looked up, the tested form may be a part): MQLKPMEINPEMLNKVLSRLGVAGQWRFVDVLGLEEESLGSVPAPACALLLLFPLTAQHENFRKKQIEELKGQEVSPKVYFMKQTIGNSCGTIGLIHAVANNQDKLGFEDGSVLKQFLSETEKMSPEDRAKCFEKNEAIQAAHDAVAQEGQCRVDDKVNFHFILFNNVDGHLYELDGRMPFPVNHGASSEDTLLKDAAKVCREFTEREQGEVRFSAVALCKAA

Binder	median log2 fold change
uchl1_179_7504 (protein) ARRLVRIRATIVFPRSTTREEALAVARRIHAALKELGVTGLINLRVSRYNPENNPEHPDRMVIRLGLVVPEELADAVEAAIRALAAEAGAEIEIEREAIA	0.192
uchl1_199_7517 (protein) MSREDDIARYMAGPFLLSNGSPEVVRARARERTRRLIRTRKDLSPEELTEIMVRFVEILAAHRDPETVRAATEGIVEAILEELGDEEAARRVRARAEELL	0.00596
uchl1_199_7512 (protein) MSRAESIARQVGGRLLSGIGSPEVLAAKAAALLRRVLARLPDLPDETLLEMVRILLEAIARERSPEAFAAVAAALIAVLDAERGIGAEVAAIAEEVRAAA	-0.679
uchl1_199_7506 (protein) SSKTEDIARNMAGRLLRYIRTPEVLAARARRLTRLLIERQTDLSVEEITETLLKLVELVHKERTPEETRAVTDAIVEAVLELLGDEEAARRIREHAEELL	0.171
uchl1_199_7505 (protein) SSRTEDIARNMAGRLLRYIRSPEVLAERARRLTRELIERQTHLSVEEITETLKLLVTYIHAERSPEETRAATDAIVEAVRELLGDEAAAAAIRAHTEALL	0.192
uchl1_179_7503 (protein) AMKKVRIRATITFPKSTTMEQALAVAKEIAAALKELGVTGVSRIVVSRYNPENDPAHPDHMVITIGLVVPEEKAEAVIEAIKEIAAKAGAEVEIETEEVA	-0.0524
uchl1_199_7514 (protein) MSRAESIARQVGGRLLSGVGSPEVLAARAARLLREVLARLPDLPDEELLAMVRILLEAIAKNRSPETFDAVAAALIAVLQEERGIGAAAAAIAAEVRAKA	-0.0877
uchl1_199_7510 (protein) SSRTESIARNMAGRLLRYIMDPETARERARRLARRLITRRPGLSVEELTETFQLLVEYVAAERDPAVTRAVTDALVEAVREELGDEAAAAAVRARAEELL	-0.193
uchl1_199_7515 (protein) MTRAESIAAQLGGRLLSGIYSPEVLAARAAALWADVLRRLSDLPDEELLEAFRILLEALAAAVDEASARAAAEAIVAVLAEERGIGERARAIADEVLAAR	0.16
uchl1_199_7511 (protein) MTKEEDIARNMAGRLLRYELDPEKVRERARRLATLLVERLSHLSVEEITETFLILVELVAKENNPEVLRAVTEAIVEVVRERLGDEEAARRIRERAEELA	-0.27
uchl1_199_7508 (protein) SSKTEDIARNMAGRLLRYIRSPEVLAARARRLTERLIREQTHLSVEEITETFLLLVDYVHANRSPEQTRAVTDAIVEAVERELGDEEAAKRIREHTESLL	0.0747
uchl1_199_7507 (protein) SSLTEDIARNMAGRLLRYIRTPEVLAARAAELTARLIREQTHLSVEELTEIFLLLVDYVHAERTPEETRAATDAIVAEVERLLGDAAAAARIRAHAAALL	0.269
uchl1_199_7509 (protein) SSKTRSIAINMAGRLLRYIMDPETARERALRLARELITRRPGLSVEEITETFELLVRLVAAERDPETVRAVTDAIVEAILELLGDEEAAARVRATAEALV	-0.0199
uchl1_199_7513 (protein) MTRAESIARQVGGRLLSGIGSPEVLAARAARLLRLVLERLPDLPDEELLEAVRLLLRAIAAERSPEAFDAVAAALTAVLQEERGIGERMAAIAAEVRAEA	-0.209
uchl1_199_7518 (protein) MSREEDIARYMAGPFLFSNGSPEVVRARAYRLTVRLIRTRKDLSREELTAILVRFVEILAANRDPETVRAATEGIVEAVLEELGDEESAARIRAAAEALL	-0.219
uchl1_199_7516 (protein) MTRAESIARMLGGRLLRGIRDPEKLAARAAELTRRMLERLANLPDETILETVRLLLEAIARERSLEDARAAGEAIVEVLAEERGIGEAARAVVDEVLAAA	-0.835
